Laboratory results: the OligoGym collection

Target: DAGLA
Experiment: pooled miR-30 sensor sort-seq; sequence = guide strand
Details: shRNA
Further: reference of the scale not given here.

| Sequence | sensor-assay potency score (higher = more potent) |
| --- | --- |
| TTTTACAGCAATATTAGTTTGG | 0.015 |
| TAGAGGTCTTGGAAGGAGCTGC | 0.223 |
| TTAGGAACGGTGCACACTCATG | -1.56 |
| TATACAATATACAGAAACCTTT | -0.353 |
| TAAACATGTACAGCACTGCAGG | -1.11 |
| TCTTCTTGATGTACTCAGCTGA | 0.266 |
| TTGTAGTTCTCCAGCACCTTGT | -0.221 |
| TTTTCTAAACTCTAAGAGCCAC | -0.539 |
| ATTCTTGGCAGTGAGGTCGTTG | -0.825 |
| TATATTTATAGAATAAGCTATA | -0.774 |
| TAGCGGAGCATCTCTTGTGAAT | -1.2 |
| TAGAAGTCCGGATCTTGTCAGC | -0.641 |

Target: DAZ2
Experiment: as above
Details: shRNA

| Sequence | sensor-assay potency score (higher = more potent) |
| --- | --- |
| TCGTGATTATCTTCACTTCTTT | -0.86 |
| TATACAGGCAACTGATATCCAG | -0.956 |
| TGGATAAGCAGAATAAGCCTGA | -0.294 |

Target: DCAF4L2
Experiment: as above
Details: shRNA

| Sequence | sensor-assay potency score (higher = more potent) |
| --- | --- |
| TTAACTGAAACAACTTTACAGA | -0.678 |
| TTTGCAGAGAAGTCACTGCTGA | 0.521 |
| TTGGAGTATCTGCAAGTCCCAC | -0.914 |
| TAAACATCTCACAAACTGCTGC | -0.0348 |
| TAGCTGGTTCTTTCGTAGCATG | -1.53 |
| TCTGACTGTCTTTTTCTGCTTG | 0.906 |
| TTCTTCGTTCACATGCACGGGT | 0.233 |
| TACCTATGAACAGCGACGCTGG | -0.732 |
| TTTTCTTTTGTCAACTGCCCAT | -0.395 |
| TTATCTTTGACACTGAGCCCTT | -0.414 |
| TACTGTGTTACACATTTAGTGG | -1.02 |
| TGTATCTTCTCTATTGACCTAT | 0.0322 |

Target: DCHS2
Experiment: as above
Details: shRNA

| Sequence | sensor-assay potency score (higher = more potent) |
| --- | --- |
| TGGATTATCATTGACATCCAGC | -1.15 |
| TAGAATAGGTCAATTCTCCATA | -0.353 |
| TTCATAGTCAAACTGTCGCCGC | -0.481 |
| TTGAGAACATAAACTGAGGTGC | 0.162 |
| TGAATTATCATTCTCATCCTGT | 0.421 |
| TGTACCTTGATTACAGTCGTAT | -0.366 |
| TTATAGTAAAGCACTCATCAGT | -0.223 |
| TATATCAGTCACCTGTACCTTG | 0.322 |
| TAATCTAGAATCGCTTTTGTTG | -0.749 |
| TAGAAAGAAACAAGTCTCCGGT | 0.782 |
| ATACTTATTAAACTCAACCATT | -1.29 |
| TTTTCTGGAACAATACAGCTGA | 0.21 |
